Laboratory results: PubChem BioAssay AID540313 (Sanford-Burnham Center for Chemical Genomics, 2011)
Screen size: about 2,500 compounds; fewer than 10 were called active. Not all results are given here. Unmarked numbers belong to inactive results.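 The calls were made as follows: active = inhibition of at least 30% at 20 µM; inactive = the rest.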

Experiment: colorimetric readout interference by compounds, confirmation, artefact control for Scp-1 inhibitor project, biochemical, single concentration (AID 540313);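 also: compounds added after enzyme reaction finished so only phosphate colour detection is probed; plate controls were DMSO wells with completed Scp-1 reaction for no effect and substrate wells lacking enzyme for full effect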
Settings: Colorimetric interference counterscreen, malachite green absorbance 630 nm; at 20 µM; active compounds read high

SMILES	apparent inhibition (interference)
O=c1c2cc(-c3ccccc3)sc2nc2n1N=C(c1cccs1)CS2	-15.6%
O=C(c1ccc(CS(=O)(=O)c2ccccc2)o1)N1CCN(c2ccccc2)CC1	-14.5%
Cc1ccc(C(=O)NNC(=O)c2cc3cc4ccccc4nc3s2)cc1	-12.3%
N#CC1=C(SCc2ccccc2)NC(=O)C(C#N)C12CCCC2 (stereo not drawn)	-3.5%
COc1cccc2sc(N(CCCN(C)C)C(=O)C(c3ccccc3)c3ccccc3)nc12	-9.56%
CN(c1ccccc1)S(=O)(=O)c1ccc(Cl)c(C(=O)OCC(=O)NCc2ccco2)c1	-22.8%
Nn1cnnc1N/N=C/c1cc([N+](=O)[O-])c(Cl)cc1Cl	2.55%
O=C(COC(=O)/C=C/c1ccc(Br)o1)Nc1cccc(S(=O)(=O)N2CCOCC2)c1	-18.6%
Cc1nnc(SCC(=O)Nc2ccc(S(=O)(=O)Nc3ccc(Cl)nn3)cc2)s1	-18.9%
O=C(COC(=O)CCC(=O)c1cccs1)NCc1ccco1	-8.73%
COCCCNc1nc2ccccc2nc1NS(=O)(=O)c1ccc(F)cc1	-12.6%
O=S(=O)(Nc1ccccc1Cl)c1cccc2nsnc12	-11.2%
CC(NC(=O)CC1SC(N)=NC1=O)c1ccccc1 (stereo not drawn)	-25.2%
O=C(O)c1ccc(N/N=C/c2ccc3ncccc3c2)cc1	-19.2%
ON=C1/C(=N\O)CC2(C/C1=N/O)OCCO2	-6.8%
O=C(Nc1cc(S(=O)(=O)N2CCCCC2)ccc1Cl)C1COc2ccccc2O1 (stereo not drawn)	-8.46%
Cc1nn(-c2cc(Cl)ccc2N)c(=O)c2ccccc12	-5.43%
Cc1ccc(CN2CCN(c3ccccc3Cl)CC2)o1	-14.5%
CN(CC(=O)Nc1cccc(F)c1)C(=O)C1CC(=O)N(CCc2ccccc2)C1 (stereo not drawn)	-6.79%
COc1ccc(NC(=O)N(C)C[C@H]2Oc3ccc(NC(=O)C4CC4)cc3C(=O)N([C@H](C)CO)C[C@@H]2C)cc1	-15.3%
COc1ccc(Cl)cc1C=CC=NNC(=O)c1ccncc1	-8.46%
Cc1ccc(S(=O)(=O)Nc2ccc3c(c2)C(=O)N([C@H](C)CO)C[C@@H](C)[C@@H](CN(C)C(=O)Nc2cccc4ccccc24)O3)cc1	-13.6%

SMILES	apparent inhibition (interference)
C=C1c2cccc(OC)c2O[C@H](C(=O)OCC)[C@@H]1CCCCCC	-7.63%
COc1cccc(CNS(=O)(=O)c2csc(C(N)=O)c2)c1	-12.8%
O=C(Nc1cccc(F)c1)[C@@H]1CCCN1	-5.98%
O=C(c1ccc2c(c1)OCO2)N1CCNc2ccccc2C1	-25.4%
C[C@H](CO)N1C[C@H](C)[C@H](CN(C)C(=O)Nc2ccc(C(F)(F)F)cc2)Oc2c(NC(=O)c3ccncc3)cccc2C1=O	-21.4%
Cc1ccccc1NC(=O)CN1C(=O)N/C(=C\c2cccn2-c2cccc(C(=O)O)c2)C1=O	6.13%
N#Cc1c(-c2cccs2)nc(SCC(=O)c2ccc(Br)cc2)[nH]c1=O	-20.8%
O=C(NNC(=O)c1ccc2ccccc2c1)c1ccc(Cl)cc1	-9.26%
N#Cc1ccc(C(=O)Nc2cccc3cccnc23)c(F)c1	-4.88%
Cc1ccc(S(=O)(=O)Nc2nc(C)cc(-n3nc(C)cc3C)n2)cc1	-5.43%
O=C(CN1CCN(S(=O)(=O)/C=C/c2ccccc2)CC1)NC(=O)NCc1ccco1	-17.5%
Cc1ccc(Cc2nnc(SCC(=O)Nc3ccc(C)cc3C)[nH]c2=O)cc1	-12.9%
O=C(Cn1cc(/C=N/NC(=O)c2cccc(C(F)(F)F)c2)c2ccccc21)Nc1ccc(F)cc1	-10.9%
CC1=NNC(=O)C1CCC(=O)N/N=C\c1cccc(Cl)c1 (stereo not drawn)	-21.4%
CCCc1nc(-c2cc3cc(C)ccc3[nH]c2=O)no1	-14%
COc1cccc(NC(C)=[N+](C)CCNS(=O)(=O)c2ccc(Cl)cc2)c1	-6.24%
Cc1ccc(N=Cc2c(O)n(-c3nccs3)c(=O)c3ccccc23)c(C)c1	-22.5%
O=C(CN1CCN(c2ccc(Cl)cc2)CC1)c1ccccc1	-14.5%
O=C(Cn1nnc(-c2ccc3c(c2)OCO3)n1)NCc1ccco1	-12%
Cc1cc(/C=C2\SC(=O)N(C)C2=O)c(C)n1-c1cccc(C(=O)O)c1	-18.6%
Cc1c(CCC(=O)O)c(=O)oc2c(C)c(OCc3ccccc3Cl)ccc12	-5.7%
COc1ccc2[nH]c3c(C)c4cc[n+](C)cc4c(C)c3c2c1	-5.15%

SMILES	apparent inhibition (interference)
NC(=O)NC(=O)CSc1nc2cc([N+](=O)[O-])ccc2n1-c1cccc(C(F)(F)F)c1	-5.7%
CCOc1ccccc1/C=c1\sc2nc(-c3ccco3)nn2c1=O	-22.1%
Cc1ccc(/C=C/C(=O)Nc2ccc([N+](=O)[O-])c(NC(=O)/C=C/c3ccc(C)o3)c2)o1	2.53%
COc1ccc(OC)c(NC(=O)CSc2nc(-c3ccccc3)cc(=O)[nH]2)c1	-14.8%
COc1ccc(OCC(=O)NNC(=O)c2ccc(-c3ccccc3)cc2)cc1	-11.5%
Cc1c([N+](=O)[O-])c(N)nn1C	2.28%
O=C1NN(c2ccccc2)C(=O)/C1=C/c1ccc(-c2cccc(C(=O)O)c2)o1	0.06%
COc1ccc(/C=C/C(=O)OCC(=O)NC2CCCCCC2)cc1OC	5.86%
Cc1ccc(CCCOC(=O)C[N+]2(C)CCCC2)cc1	-20%
Cc1c(CCC(=O)O)c(=O)oc2cc(OCc3ccc(Br)cc3)ccc12	-11.7%
CC1CCN(c2ccc(S(=O)(=O)Nc3cc(C(=O)O)cc(C(=O)O)c3)cc2[N+](=O)[O-])CC1	-19.7%
CC(=O)Nc1ccc(N2C(=O)CCC2=O)cc1C	-12.9%
Cn1c(N)c(C(=O)COC(=O)c2ccc3ccccc3c2)c(=O)n(C)c1=O	-13.1%
N/C(=N\OC(=O)N1c2ccccc2Sc2ccccc21)c1ccc(Br)cc1	-18.1%
O=[N+]([O-])c1cc(S(=O)(=O)Nc2cccc(Cl)c2)ccc1N=Nc1c(O)[nH]c2ccccc12	-15.6%
CCOC(=O)C1CCCN(C(=O)CN(c2ccc(OC)cc2)S(=O)(=O)c2c(C)noc2C)C1 (stereo not drawn)	-13.4%
C[n+]1ccc(C(=O)NCc2ccccc2)cc1	-18.9%
CCOC(=O)C1=C(C)c2ccccc2OC1(C)C(=O)OCC (stereo not drawn)	-21.7%
O=C(CNC(=O)C(c1ccccc1)c1ccccc1)N/N=C\c1ccc2c(c1)OCO2	-8.18%
CCC(=O)Nc1ccccc1N1CCN(S(C)(=O)=O)CC1	-13.4%
C=Cc1ccc(C(=O)N2CCCC(CCC(=O)N3CCN(c4ccccn4)CC3)C2)cc1 (stereo not drawn)	-12.3%
CCc1ccc(NC(=O)CS(=O)CC(=O)NCCCc2ccccc2)cc1 (stereo not drawn)	-6.8%

SMILES	apparent inhibition (interference)
O=C(CCS(=O)(=O)c1ccc(Br)cc1)NCCc1ccc(Cl)cc1	-10.1%
Cc1ccc(NC(=O)COc2ccc(/C=N\NC(=O)c3cccnc3)cc2)cc1C	-15.6%
O=C(CCNC(=O)c1ccccc1)NN=Cc1ccc(Br)o1	-15.3%
O=C(NN1C(=O)C2C3C=CC(O3)C2C1=O)c1ccccc1 (stereo not drawn)	-7.63%
COc1ccc(Cc2nnc(NC(=O)Cc3cccs3)s2)cc1	-7.35%
CCCCSc1nnc(-c2ccc(C)cc2)o1	-17.8%
CSc1ccc(/C=N/NC(=O)c2cccc(Cl)c2)cc1	-14.2%
Cc1oc2c(C)c3oc(=O)c(CC(=O)N[C@@H](CC(C)C)C(=O)N[C@@H](Cc4ccccc4)C(=O)O)c(C)c3cc2c1C	-9.01%
O=C(c1cc2c(s1)CCC2)N1CCN(c2ccccc2)CC1	-15.9%
COc1ccc(S(=O)(=O)c2c[nH]c(=S)[nH]c2=O)cc1Cl	-5.98%
COCCCn1c(Cc2csc(Nc3cccc(Cl)c3)n2)nnc1SCC(=O)OC1CCCCC1	-7.61%
C=CC1C(OC2OC(CO)C(O)C(O)C2O)OC=C(C(=O)OC)C1CC1CC(=O)CC(CC(=O)CCc2ccc(O)cc2)O1 (stereo not drawn)	-16.9%
COC(=O)c1ccc(-c2c(-c3ccccc3)ncc3cc(OC)c(OC)cc23)cc1	-3.78%
CCOc1ccc2nc(N(CCCN(C)C)C(=O)c3ccc(C(=O)c4ccccc4)cc3)sc2c1	-0.21%
COc1cc(/C=C/C2=CC(C)(C)NC(=S)N2)cc(OC)c1OC	-12%
COC(=O)CNC(=O)C(CCSC)NC(C)=O (stereo not drawn)	-13.1%
COc1cc(SC)ccc1C(=O)NNC(=O)C1COc2ccccc2O1 (stereo not drawn)	-1.3%
COC(=O)C[n+]1cccc2ccccc21	-9.28%
CC1=NN(C(=O)CCc2ccccc2O)C(O)(C(F)(F)F)C1 (stereo not drawn)	-14%
Cc1c(Cl)cnc(NC(=O)COC(=O)c2ccc(S(=O)(=O)NCc3ccco3)cc2)c1Cl	-10.4%
O=C(COc1ccc(-n2cnnn2)cc1)Nc1ccccc1Cl	-15.1%
COc1ccc(N2CCN(C(=O)CSc3nc4cc(OC)c(OC)cc4cc3C#N)CC2)cc1	-7.08%
